# Screening results (PubChem)
# Shown are actives, neighbours in structure and some others; about 6.2% of the full set was active somewhere.
# MARV entry inh – qHTS for inhibitors of binding or entry into cells for Marburg Virus | 300,000 compounds, 1.8% hits | Potency, µM (highest dose often 37.8 µM), most hits filed as inhibitors | Marburg virus pseudotyped entry inhibition, cell reporter; calls by dose curve; tested in HEK293 cells
# Lassa entry inh – qHTS for Inhibitors of binding or entry into cells for Lassa Virus; 300,000 compounds, 1.2% hits; Lassa virus pseudotype entry inhibition, cell reporter; Potency, µM (top dose mostly 37.9 µM), usual class: inhibitors; calls by dose curve; tested in HEK293 cells; note: nearly all actives have a fitted effect of over 50% in size
# HCMV antiviral – qHTS Assay for inhibitors of the human cytomegalovirus (HCMV); AID 1259415, 2018; 410,000 compounds, 4.5% hits; activity change, negative = inhibition, % at 57.5 µM; HFF cells, HCMV-luciferase reporter, 72 h; hits give low values; in the data active = activity change below about -60%; inconclusive = no clear call, values can overlap the other calls; inactive = above about -39%
#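 Luciferase read-out from HCMV-luciferase-infected HFFs (MOI 1 PFU/cell) 72 h post infection at 37C; compounds added after 16 h cell attachment; activity normalized between buffer-only basal and Salinomycin (10uM) inhibitor controls.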
# FMDV antiviral – High Throughput Screening for Foot and Mouth Disease Virus Antivirals; FMDV antiviral cell-based qHTS; Potency, µM (highest dose often 57.9 µM), usual class: inhibitors; 410,000 compounds, 1.2% hits; AID 1159524, 2015; calls by dose curve; tested in HEK293T cells; note: read-out not given here; nearly all actives have a fitted effect of over 45% in size
# A number is an active result; - = inactive; ? = inconclusive; . = no result shown.
SMILES,MARV entry inh,Lassa entry inh,HCMV antiviral,FMDV antiviral
O=C(/C=C/c1ccc(OCc2ccccc2)c(OCc2ccccc2)c1)c1cccnc1,-,-,-,?
Cc1ccc(CNC(=O)c2ccc(N3CCCC3=O)cc2)cc1,-,-,-,-
CCN(CC)CCN(C(=O)c1cc2ccccc2cc1OC)c1nc2ccc(OC)cc2s1,.,.,-,-
CC(=O)NC(c1ccc(C)cc1)c1cc(Cl)c2cccnc2c1O (stereo unspecified),2.8µM,?,-102,-
Cc1ccc(NC(=O)c2ccc(N3CCOCC3)c([N+](=O)[O-])c2)cc1S(=O)(=O)N1CCOCC1,?,-,-97.9,12.6µM
CC(C)(CC(=O)N1CCN(c2ccc(Cl)cc2)CC1)CC1=NS(=O)(=O)c2ccccc2N1,?,11.2µM,?,-
Cc1ccc(S(=O)(=O)ON2C(=O)c3ccccc3C2=O)c(C)c1,?,?,-70.6,?
COC(=O)/C=C1/OC(c2ccccc2)=CC1=O,-,.,.,.
O=C(NC1CCCCC1)C(c1ccco1)N(C(=O)c1csnn1)c1ccccc1 (stereo unspecified),-,-,-,-
COc1ccc(OC)c(S(=O)(=O)Nc2ccc(Oc3ccccc3)cc2)c1,-,-,-63.5,-
CCOc1ccc(CN(C)C(C)C(=O)Nc2ccc([N+](=O)[O-])cc2Cl)cc1OC (stereo unspecified),?,-,?,22µM
CNC[C@@H]1OCc2ccccc2-c2c(n(C)c3ccccc23)C(=O)N([C@@H](C)CO)C[C@@H]1C,.,.,-,.
CCOC(=O)c1nnn(CC(=O)Nc2cc(C)cc(C)c2)c1C(=O)OCC,-,?,-,-
COc1ccc(S(=O)(=O)N(CC(=O)Nc2ccccc2Cl)Cc2ccccc2)cc1,.,-,-,-
O=C1NC2C(=CC(O)C(O)C2O)c2cc3c(cc21)OCO3 (stereo unspecified),?,1µM,-77.5,?
CCn1c(C(=O)N2CCC(C(=O)NCc3ccc4c(c3)OCO4)CC2)cc2sccc21,-,-,-,31.6µM
COc1ccc(CNC(=O)c2c(F)c(F)c(F)c(F)c2F)cc1,-,-,-102,-
Cc1oc2ncnc(N3CCCCC3)c2c1C(=O)NCC1CCN(Cc2ccc(F)cc2)CC1,.,-,-,-
Clc1ccc(/C=C/c2nc3ccccc3[nH]2)cc1,8.2µM,?,?,-
O=C(c1ccncc1)N1CC(=O)N2[C@H](CO)[C@H](c3ccc(Br)cc3)[C@@H]2C1,.,.,-,.
Cc1ccc(CN(Cc2ccco2)C(=O)c2ccc(Cl)cc2)o1,-,-,-,-
CC(C)CCn1c(SCc2c(F)cccc2Cl)nc2ccsc2c1=O,.,-,-,?
CS(=O)(=O)c1ccc(S(=O)CC(=O)Oc2ccc(Cl)cc2)c([N+](=O)[O-])c1 (stereo unspecified),11.2µM,?,.,35.5µM
O=C1C=CC(=C(c2ccc(O)cc2)c2ccc(O)cc2)C=C1,.,.,-100.1,12.6µM
CCC(=O)Nc1nonc1-c1nc2ccccc2n1Cc1cccc2ccccc12,?,?,-104.1,?
SMILES,MARV entry inh,Lassa entry inh,HCMV antiviral,FMDV antiviral
CCOC(=O)N1CCN(c2ncc3c(n2)CC(c2ccccc2O)CC3=O)CC1 (stereo unspecified),-,?,?,22µM
CSCc1nc2scc(-c3ccccc3)c2c(=O)[nH]1,-,-,-,-
COc1ccc2oc(C(=O)Nc3nnc(C)s3)c(C)c2c1,?,7.08µM,-,?
COc1cc(NS(=O)(=O)c2cc(Br)cc3c2N(C(=O)C2CC2)CC3)cc(OC)c1,.,3.55µM,-,-
Cc1ccc(N2CCN(c3nc4c(S(=O)(=O)c5ccc(C)c(C)c5)nnn4c4ccccc34)CC2)c(C)c1,.,-,-,-
CCOC(=O)Cn1nc(/C=C/c2ccc(OC)cc2)ccc1=O,-,-,-106,-
COC(=O)c1ccc(/C=C2\SC(=S)N(CCCC(=O)NCCCN3CCOCC3)C2=O)cc1,?,.,?,-
Cc1cc(=O)oc2cc(CN3C(=O)C(=O)c4cc(F)ccc43)ccc12,.,.,-,.
Cc1[nH]c2ccc(C(=O)Nc3ccc(F)cc3)cc2c1C,.,-,-,-
CCOc1ccc2nc(Cl)c(C3CC(c4ccccc4)=NN3C(=O)CCC(=O)O)cc2c1 (stereo unspecified),-,-,-,-
CN(C)c1ccc(N=Nc2nc3ccccc3n2C)cc1,.,.,?,4µM
CCOc1ccc(NCc2cccn2-c2nnc(N3CCC(C(=O)NCCCN4CCCCC4C)CC3)s2)cc1 (stereo unspecified),.,.,-66,-
CCOC(=O)N1CCN(Cc2nc3cc(NC(=O)CC)ccc3n2C(C)C)CC1,-,-,-,?
O=C(Nc1ccccc1C(=O)N1CCCCCC1)c1ccccc1,-,-,-64,-
Cc1cc2c(cc1C)N(C(=O)CSC1=NCCS1)C(C)(C)c1ssc(=S)c1-2,-,-,-72,?
CCc1ccc(NC(=S)NCc2cccnc2)cc1,-,-,-,-
CC(C)CC(=O)Nc1nc(-c2ccc(S(=O)(=O)N3CCOCC3)cc2)cs1,-,?,-,22µM
O=c1c2ccccc2nc(/C=C/c2cccnc2)n1CCc1ccccc1,?,?,-74.8,-
O=C(NCCc1ccccc1)c1ccc(Cn2c(SCc3cccc(F)c3)nc3cccnc32)cc1,.,?,-,-
Cc1ccc(CNc2nc(CN3CCN(C=O)CC3)nc3ccccc23)o1,.,.,.,-
COc1ccc(C=CC(=O)c2ccc(OCc3ccccc3)c(OC)c2)cc1OC,.,.,-87,?
COc1ccc(CCNC(=O)Cn2c(=O)nc(-c3ccccc3)c3cc(Cl)ccc32)cc1OC,.,-,?,-
CC(C)OCc1cc(CN2CCN(c3ccccc3)CC2)c(O)c2ncccc12,?,?,-70.0,?
Cc1ccc(NC(=O)Cn2c(=O)oc3cc(S(=O)(=O)N4CCC(C)CC4)ccc32)cc1Cl,-,-,?,-
COc1cc(C(=O)NCC(=O)N/N=C(C)\C=C\c2ccccc2)cc(OC)c1OC,-,-,-73,-
SMILES,MARV entry inh,Lassa entry inh,HCMV antiviral,FMDV antiviral
COc1ccc(/C=C/C(=O)c2ccc(C(=O)/C=C/c3ccc(OC)c(OC)c3)cc2)cc1OC,.,.,-76,?
CCOC(=O)c1ccc(N2C(=O)c3[nH]nc(-c4ccc(OC)cc4)c3C2c2cccc(O)c2)cc1 (stereo unspecified),?,?,-107,32µM
CS(=O)(=O)c1ccc(NC(=O)C2CCCN(C(=O)c3ccc(Cl)cc3)C2)cc1 (stereo unspecified),.,.,-,-
Cc1cc(C)c(S(=O)(=O)NCc2ccc3c(c2)cc(C)n3C)c(C)c1,.,.,-93,-
COc1ccc(Nc2nc(N3CCCCC3)c3ccccc3n2)cc1,?,?,-64,25µM
Cc1cccc(CNc2ncncc2-c2cccc(C#N)c2)c1,.,.,.,-
O[C@H]1C[C@H](c2ccccc2)N(Cc2cccs2)C[C@@H]1n1cc(-c2ccc(F)cc2)nn1,.,.,-64.4,-
Cc1oc(-c2ccccc2NS(C)(=O)=O)nc1CN(C)Cc1ccc(Cl)cc1,.,.,.,-
CCCCCCN1C[C@@H](n2cc(-c3ccc(F)cc3)nn2)[C@H](O)C[C@@H]1c1ccc(Cl)cc1,.,.,-95,?
CC(C)c1ccc(C(=O)NCCCN2CCN(CCCNC(=O)c3ccc(C(C)C)cc3)CC2)cc1,?,11.2µM,-80.2,?
O=C1c2ccccc2C(=O)N1Nc1ccccc1,?,-,-,-
Cc1cc(CNC(=O)c2cnn(-c3nccc(-c4ccc5c(c4)OCO5)n3)c2C2CC2)on1,.,.,.,-
c1ccc2sc(N3CCCCC3)nc2c1,-,-,-,-
CCn1cc(Cl)c(C(=O)Nc2ccc3c(c2)OCCO3)n1,10µM,?,-,-
CCc1ccc(CNC(=O)c2cccc(-n3c(C)nc4cccnc43)c2)cc1,.,-,-,?
O=C1CC(N(CCc2ccccc2)C(=S)Nc2ccccc2)C(=O)N1c1ccccc1 (stereo unspecified),?,?,-,-
CCOc1cc(NS(=O)(=O)CC)c(OCC)cc1NC(=O)c1ccco1,?,-,-77.4,-
